# NALP1 yeast inh: inhibitors of NALP1 inflammasome in yeast; AID 2071; inhibition, % at 10 µM; 0.61% of 280,000 active; S. cerevisiae NALP1/ASC/caspase-1 growth, X-gal OD620, 72 h; in the data active = inhibition mostly above about 24%, no sharp cut-off; inactive = mostly below about 32%
# NALP3 yeast inh: blocks the NALP3 inflammasome reconstituted in yeast; Yeast reconstituted NLRP3/ASC/caspase-1, beta-gal luminescence, 24 h; inhibition, % at 10 µM; 0.39% of 330,000 active;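 active = inhibition of 50% or more; inactive = inhibition below 50%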;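 note: plate controls were induced DMSO wells for no effect and uninduced yeast grown without galactose for full effect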
# tim10-1 inh: tim10-1 yeast growth inhibition; S. cerevisiae tim10-1 ts strain growth, BacTiter-Glo, 24 h; inhibition, % at 20 µM; 2.2% of 330,000 active;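 active = inhibition of at least 40%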;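 note: mutant grown at 25 °C; 0% = DMSO wells with yeast and 100% = wells holding no yeast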
# TIM10 inh: inhibits growth of TIM10 yeast strain; AID 463195; inhibition, % at 10 µM; S. cerevisiae TIM10 strain growth, BacTiter-Glo luminescence, 24 h; 1.4% of 330,000 active;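 active = inhibition of 40% or more at the single tested concentration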;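 note: wild-type TIM10 isogenic control strain grown at permissive 25 °C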
# tim23-1 inh: inhibits growth of tim23-1 mutant yeast; S. cerevisiae tim23-1 growth, BacTiter-Glo luminescence, 24 h; inhibition, % at 20 µM; 1.3% of 330,000 active; AID 463212;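 active = growth inhibition of the mutant yeast at or above 50%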;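 note: temperature-sensitive mutant grown at 25 °C; plate controls were DMSO-treated mutant yeast for no effect and medium wells lacking yeast for full effect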
# NALP3 confirm: confirmation of NALP3 inhibitors in yeast; shares compounds with NALP3 yeast inh; yeast expressing human NALP3, luminescence; inhibition, % at 10 µM; 81% of 1,300 active; in the data active = inhibition above about 48%
# Casp1 ASC ctr: counter-screen for NALP3 inhibitors: yeast caspase-1-ASC; shares compounds with NALP3 yeast inh; yeast expressing Caspase-1-ASC, luminescence counter screen; inhibition, % at 10 µM; 66% of 1,000 active; AID 488784
# NALP3 retest: retest-confirmed inhibitor of NALP3 in yeast | inhibition, % at 10 µM | 53% of 1,000 active | shares compounds with NALP3 yeast inh | yeast expressing human NALP3, luminescence read-out
# An asterisk follows results filed as active; x = no result given. In the library only some 4% were active in any assay of this set; here they are far more common. Cut-off read from the data, not from the text of the source, unless noted: active = inhibition above about 50%; inactive = the rest.
SMILES,NALP1 yeast inh,NALP3 yeast inh,tim10-1 inh,TIM10 inh,tim23-1 inh,NALP3 confirm,Casp1 ASC ctr,NALP3 retest
COCc1n[nH]c(=S)n1-c1ccccc1,17,10,18,-1,1,x,x,x
C#CCOCCOCCOCCNc1nc(N2CCN(C(=O)CCCCCCCCCCNC(=O)[C@H](CCCCN)n3cc(C)nn3)CC2)nc(N2CCN(C(=O)CCCCCCCCCCNC(=O)[C@@H]([C@H](C)CC)n3cc(CCCCCN)nn3)CC2)n1,x,31,34,7,37,x,x,x
O=C(Nc1ccc(-c2nc3ccccc3o2)cc1)C1CCCO1 (centres undefined),8,55*,22,25,43,72*,60*,41
O=C(CN1CCCCCCC1)Nc1cc(Cl)cc(Cl)c1,9,51*,5,-12,20,23,x,x
O=C(NC1CCCCC1)c1noc2c1CCCCC2,52,51*,14,-2,25,67*,54*,50
CN(C)c1ccc(N=Nc2cccc(F)c2)cc1,11,52*,27,-3,31,43,51*,39
Cc1cc(C)c(C)c(S(=O)(=O)NC2CCCCC2)c1C,3,53*,21,11,36,46,38,27
COc1ccc(C(=O)c2ccccc2)c(OCC(=O)NC2CC2)c1,28,52*,-4,-20,-1,70*,x,x
Cc1ccc(C(=O)NC(=C(Cl)Cl)S(=O)(=O)c2ccc(Cl)cc2)cc1,13,57*,7,-2,35,41,33,40
CCCOC(=O)c1ccc(NC(=O)Cc2cccs2)cc1,20,47,-7,-13,38,x,x,x
O=C(COc1ccc(Cl)cc1[N+](=O)[O-])NC1CCCCC1,6,53*,-16,-16,8,48,58*,47
O=C(CN1CCCCCC1)Nc1ccc(Cl)cn1,2,-2,13,2,-9,x,x,x
O=C1C2N=NN(CC(=O)N3N=C(c4ccccc4)CC3c3ccc([N+](=O)[O-])cc3)C2C(=O)N1c1ccccc1 (centres undefined),8,55*,9,15,21,71*,x,x
Cc1ccc(C)c(NC(=O)NCCN2CCCCC2)c1,10,4,-10,2,-6,x,x,x
Cc1csc2c(N3CCN(S(=O)(=O)c4ccc(Cl)cc4)CC3)ncnc12,24,68*,12,13,9,55*,38,29
O=C(c1cccs1)N1CCN(c2ncc(C(F)(F)F)cc2Cl)CC1,6,14,19,5,29,x,x,x
c1ccc(-c2n[nH]c3ccccc23)cc1,22*,65*,-2,18,31,85*,70*,63*
Cc1ccc(CNC(=O)C2CCC(=O)N(CCCN3CCOCC3)C2)cc1 (centres undefined),11,2,6,0,11,x,x,x
CCOC(=O)c1cnn(-c2cc(C)cc(C)c2)c1N,6,50,-5,-23,9,70*,57*,58*
COC(=O)c1ccccc1OCC(=O)NC1CCCCC1,23,77*,-32,-11,4,85*,89*,71*
O=C(CSC(=S)N1CCCCC1)c1ccccc1,9,60*,10,15,20,73*,70*,56*
Cc1cc2ccccn2c1C(=O)c1ccccc1Br,10,57*,8,-8,31,55*,50*,45
CC1=NN(C(=O)c2ccc(C)cc2)C(O)(C(F)(F)OC(F)(F)F)C1 (centres undefined),4,53*,2,-7,15,54*,48,35
Cc1cccc2nc(-c3cccnc3)c(Nc3ccccc3)n12,-13,8,4,-3,10,x,x,x
CC(=O)CSc1nnc(-c2ccc(S(=O)(=O)N3CCCC3)cc2)n1C,-1,20,4,-16,12,x,x,x
SMILES,NALP1 yeast inh,NALP3 yeast inh,tim10-1 inh,TIM10 inh,tim23-1 inh,NALP3 confirm,Casp1 ASC ctr,NALP3 retest
COc1cccc(OC)c1NC(=O)C1CCCN1C(=O)Nc1ccccc1F (centres undefined),8,21,2,1,-5,x,x,x
Cc1cccc2c1-c1sc(C(=O)Nc3ccccc3N3CCN(C)CC3)cc1CO2,x,55*,12,26,18,64*,x,x
Oc1cccc(-c2nc3ccccc3s2)c1,11,73*,34,29,47,84*,82*,69*
Cc1ccc2sc(N(CCCN(C)C)C(=O)CCS(=O)(=O)c3ccccc3)nc2c1C,84*,53*,31,19,24,77*,66*,54*
O=S(=O)(c1ccc(Br)s1)N1CCN(CCc2ccccc2)CC1,x,61*,34,17,32,63*,34,28
CC(=O)N1N=C(c2ccc3ccccc3c2)OC1(C)C,60*,63*,20,4,34,34,x,x
Cc1ccc(Cl)cc1N(CC(=O)NC(C)c1ccccc1)S(C)(=O)=O (centres undefined),5,5,16,6,7,x,x,x
O=C(c1nnsc1S(=O)(=O)c1ccc(Cl)cc1)N1CCOCC1,5,57*,38,17,35,52*,54*,50*
CCOc1ccc(C(=O)Nc2ccccc2CC)cc1[N+](=O)[O-],36,53*,-41,-55,-39,60*,53*,55*
NC(=O)C1CCN(C(=O)c2ccc(NS(=O)(=O)c3ccc(Br)s3)cc2)CC1,x,12,5,5,4,x,x,x
O=C(CSc1nnc(CNC(=O)c2ccccc2)o1)NCC1CCCO1 (centres undefined),7,11,-5,0,3,x,x,x
CCOC(=O)C1=C(C)Nc2ccccc2N=C1NC(=O)C(CC)c1ccccc1 (centres undefined),-2,-10,26,-1,10,x,x,x
CC1CC(C)CN(C(=O)CCCNC(=O)c2ccc(Cl)cc2)C1 (centres undefined),-2,2,0,-44,8,x,x,x
O=C(Nc1ccc(Cl)cc1)c1cc2c(cc1O)[nH]c1ccccc12,30,53*,8,15,7,77*,72*,91*
CC(=O)Cc1nsc(NC(=O)c2ccc(-c3cc(Cl)ccc3Cl)o2)n1,-7,14,20,25,31,x,x,x
COc1cccc(CN(C)C(=O)c2csc3c2CCCC3)c1OC,14,51*,-20,-32,7,40,50*,40
COc1cnc(-c2ccccn2)nc1N(C)C,-1,10,-18,-12,-4,x,x,x
CCCSc1nsc(NC(=O)C(c2ccccc2)c2ccccc2)n1,-12,7,-8,4,-15,x,x,x
Cc1cc(/C=N\NC(=O)CC(=O)NC2CCCCC2)c(C)n1-c1cccc(Cl)c1Cl,22,21,10,8,27,x,x,x
Cc1cc(NCCCN2CCOCC2)n2ncc(-c3ccc(Cl)cc3)c2n1,8,31,1,-26,38,x,x,x
COc1ccc(N2CCN(C(c3cccs3)C(C)NC(=O)C(=O)N3CCCC3)CC2)cc1 (centres undefined),26,2,5,15,20,x,x,x
